Measured values reported in the supplement of paper PMC3334620.
Whole data set: some 33,000 sequences, median “E-score (-0.5 to 0.5)” near -0.043, cut for the highest 2% near 0.37. The sample as a whole holds a higher share of the highest values than the screen did.

What follows are sequences tested against T1, Upc2 (UniProt Q12151) (assay: PBM E-score (8-mer binding enrichment) (E-score (-0.5 to 0.5)); higher = stronger / more preferred TF binding). Details: protein concentration: 200 nM; construct: GST-full length.
T1 sequence: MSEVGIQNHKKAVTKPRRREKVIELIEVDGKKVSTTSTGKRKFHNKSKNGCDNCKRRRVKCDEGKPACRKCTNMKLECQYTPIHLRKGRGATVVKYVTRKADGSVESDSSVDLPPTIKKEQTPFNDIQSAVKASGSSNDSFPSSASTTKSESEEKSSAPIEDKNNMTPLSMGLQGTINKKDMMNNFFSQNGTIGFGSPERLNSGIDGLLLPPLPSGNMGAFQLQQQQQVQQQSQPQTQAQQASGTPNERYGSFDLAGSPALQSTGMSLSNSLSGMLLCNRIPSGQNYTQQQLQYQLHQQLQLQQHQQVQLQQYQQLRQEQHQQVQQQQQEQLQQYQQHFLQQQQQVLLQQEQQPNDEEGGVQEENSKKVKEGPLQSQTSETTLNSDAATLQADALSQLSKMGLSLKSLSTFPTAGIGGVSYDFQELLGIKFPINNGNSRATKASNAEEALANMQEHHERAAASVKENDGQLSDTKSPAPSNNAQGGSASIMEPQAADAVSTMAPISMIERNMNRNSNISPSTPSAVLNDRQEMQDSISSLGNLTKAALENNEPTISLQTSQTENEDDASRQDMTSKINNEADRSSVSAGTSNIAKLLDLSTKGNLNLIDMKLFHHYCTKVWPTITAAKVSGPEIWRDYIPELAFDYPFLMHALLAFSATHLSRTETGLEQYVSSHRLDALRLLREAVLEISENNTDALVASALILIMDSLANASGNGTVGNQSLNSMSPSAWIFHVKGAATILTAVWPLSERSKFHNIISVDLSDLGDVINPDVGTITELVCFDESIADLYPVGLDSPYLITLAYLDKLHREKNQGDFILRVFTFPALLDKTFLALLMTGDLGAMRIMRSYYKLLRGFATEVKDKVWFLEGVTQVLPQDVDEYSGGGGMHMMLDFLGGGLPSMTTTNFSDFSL
Experimental: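 Universal 'all 10-mer' protein binding microarrays (Agilent AMADID 015681) probed with GST-tagged S. cerevisiae TFs (full-length or DBD) made by in vitro transcription/translation (PURExpress), about 100-200 nM. Bound TF was detected with fluorescent anti-GST. Each ungapped 8-mer (which stands for itself and its reverse complement) is scored by the PBM enrichment score (E-score), a modified Wilcoxon-Mann-Whitney statistic from -0.5 to +0.5, computed with the Universal PBM Analysis Suite. Scale: above 0.35 generally sequence-specific binding.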

Sequence	PBM E-score
GGCGTATA	0.434
CACGAGGG	0.114
GGGTCGGA	0.0691
CAGGTCGC	0.0637
AATCCAGG	0.0108
GCGGTACC	0.0215
AAGACTCA	-0.172
ACGTACGA	0.431
CAAACGGA	0.318
GGAGTGAC	-0.0854
TACGATCA	0.422
ATATAAAC	0.187
CGGGTACC	-0.158
CCTCGTTC	0.46
ACACGAAT	0.258
AGTTTAAC	0.174
GTAATGAC	0.109
AGCTCGTA	0.473
AGGGTAGG	-0.331
CTTGGCCC	-0.171
ACAAACGG	0.328
CATCAGTC	-0.123
GCTGAGAC	-0.203
CATCCACA	-0.0464
CCTATACG	0.487
AGTACGTG	0.0272

Sequence	PBM E-score
GCCCCGCC	0.112
TCCTCAAA	-0.24
AGTCGTAG	0.291
AGTATGAG	-0.125
CACGTAAG	0.105
CGCAGTAG	-0.0605
CGATATCG	0.244
GGACGTAC	0.138
CCATCGAA	-0.132
CGTTAAAG	0.4
ACTAACCT	0.042
GATACGGA	0.278
GAACCACA	-0.0218
ATCGTGAG	-0.165
AGTTCGTC	0.0871
GCATCGTA	0.429
CGGGAGGA	-0.157
CCTCGTAA	0.444
CCTACAGC	-0.334
AACCTAAC	-0.0536
AAACTTTA	-0.0184
GGATTTAC	0.00936
CATTAAGC	0.0328
AAAACTCA	-0.0631
CTACGGAC	-0.0487
CTGGTACA	-0.0228

Sequence	PBM E-score
CACCTCCC	-0.174
CGCGTACC	0.302
CTATTGAC	-0.166
AGTGGTCC	-0.123
CATAAACA	-0.00956
ACGGTACG	0.408
AACGAGAT	0.417
CCTAGTGA	-0.174
ACTAAACG	0.463
AATATACG	0.465
CGGAACGC	0.243
CCCCTATA	0.0494
GGCGTACA	0.269
CCACAGAC	-0.169
CTAAGCGC	0.14
AGCGTTCA	-0.0376
GTGTCGGA	0.0733
GTGACCGA	0.11
GCGTATTA	0.0994
CATCTTCA	-0.263
AACGATGG	0.391
GGCACCAA	-0.0665
CGCGTTCA	0.242
GTGGGGCA	-0.058
ATACGAGG	0.487
ATGCACCA	-0.188

Sequence	PBM E-score
ATAGGGAT	-0.0755
CTTCGTTC	0.457
GCTCCTAC	0.0461
AAAACGAT	0.265
CTCTCTTC	-0.29
CACGACGA	0.126
AAGTACGA	0.407
GCCGGGTA	-0.143
AATATACT	-0.0413
ATTCGTAG	0.285
CGGAGAAA	0.158
AAATGCAG	-0.0984
ACGTACAG	0.3
CTTGTACA	-0.0692
GTACGACA	0.468
GAGTACGC	-0.0301
ACCTATCA	-0.11
CATACGAC	0.466
GAACTGGC	-0.158
CTAGAGCA	-0.192
ACCGTATA	0.478
CCTGCCAA	-0.0976
CACGTAGA	0.0732
AGTCGAGC	-0.152
ATCGGTTA	0.333
CAGTGTCC	-0.141

Sequence	PBM E-score
CACCACGC	-0.221
CATCGTGC	0.054
ACGACAGG	0.359
GTATATAA	0.298
AAGCCTAT	-0.0475
ACATCGTG	-0.0454
ACGAACGT	0.32
CGTTAAAC	0.411
ATCCCGTA	0.373
GACTGGAC	-0.215
GCAAACAA	0.00753
GAGGGCGC	-0.0991
AGTACAAA	-0.013
AGTTCTCA	-0.107
CACGAAGA	0.0935
CGTACGTA	0.364
CGTATGAC	0.42
AGTACTAC	0.119
GCGTTTAC	0.372
ACCTCAGT	-0.0386
CTATCAGA	-0.13
AACGAATT	0.378
CAGGACTC	-0.0969
AAACGATT	0.449
CCCAGCCA	-0.0649
AAATACGC	0.212

Sequence	PBM E-score
GCTGCGGA	-0.164
GATGGGAA	-0.0309
ATATACTC	-0.0113
CGTCGGGC	-0.231
GATGATAC	0.0998
CCGGGGAA	-0.23
CGTATGCC	0.372
CGTTACGC	0.282
ACGCATAA	0.172
TGCACGAA	0.145
CTTGATCA	-0.14
TTAACGAA	0.448
AAACGCTT	0.156
GTGAACTA	0.142
GATTGTGA	-0.112
CAACGGCA	-0.0468
GACGAGGC	0.0687
GCGAGCTA	0.207
CTAGTGTC	0.0134
ATTTGCAA	0.0573
ATTACGTA	0.309
GGTAAACA	0.111
CGTTTGGA	0.428
CGCCACCC	-0.0595
AATACGGG	0.229
AGTATAAA	0.238

Sequence	PBM E-score
ACAGTAGA	-0.0149
AGTACGAA	0.384
GCGCACTA	-0.00558
CGAATTCA	0.0713
AGAACGAG	0.42
CATATAAG	0.17
AGGAACCC	0.0161
AATAGCCT	-0.081
CGTCTAGA	0.121
GGCGTAAC	0.0403
CAGAACGG	0.139
AACGACGC	0.442
CGTTCAGC	0.396
AGTCGTAT	0.467
ACAAGCCT	-0.166
AGCCGTAA	0.279
ACGACCGC	0.359
CATAAACG	0.462
AGTTTAGC	0.00286
ACTTATTC	-0.0293
